Key:
Experiment in all cases: PBM binding z-score (relative to random genomic background probes); higher = stronger binding; sequences stand for … in GC…GCGATTGACAGCGTAGAATGAAGG
[1] = tested on: PPARg:RXRa DBDmut IVT, anti-RXR (DBD mutation: RXRa K156A/R161A, NR concentration 270 nM, RXRa partner concentration 90 nM)
Summary of the method: (§1)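 Each nuclear receptor dimer, without ligand, was incubated for 1 h on custom Agilent 4×180K protein-binding microarrays. Binding was detected with antibodies against each partner (one per run), and scanned fluorescence was regression-normalized. The binding z-scores are referenced to random human genomic background probes.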

[2] = tested on: PPARg:RXRa IVT, anti-PPARg (NR concentration 270 nM, RXRa partner concentration 90 nM)
Summary of the method: as §1

[3] = tested on: PPARg DBDmut:RXRa IVT, anti-PPARg (DBD mutation: PPARg1 K132A/R137A, NR concentration 270 nM, RXRa partner concentration 90 nM)
Summary of the method: as §1

[4] = tested on: PPARg DBDmut IVT, anti-PPARg (DBD mutation: PPARg1 K132A/R137A, NR concentration 270 nM)
Summary of the method: as §1

[5] = tested on: PPARg homodimer (NR concentration 180 nM)
Summary of the method: as §1

[6] = tested on: PXR:RXRa (NR concentration 270 nM, RXRa partner concentration 90 nM)
Summary of the method: as §1

[7] = tested on: PXR homodimer (NR concentration 270 nM)
Summary of the method: as §1

[8] = tested on: RARa:RXR (NR concentration 270 nM, RXRa partner concentration 90 nM)
Summary of the method: as §1

[9] = tested on: RARa homodimer (NR concentration 270 nM)
Summary of the method: as §1

[10] = tested on: RARb:RXRa (NR concentration 270 nM, RXRa partner concentration 90 nM)
Summary of the method: as §1

[11] = tested on: RARb homodimer (NR concentration 270 nM)
Summary of the method: as §1

[12] = tested on: RARg:RXRa (NR concentration 270 nM, RXRa partner concentration 90 nM)
Summary of the method: as §1

[13] = tested on: RARg homodimer (NR concentration 270 nM)
Summary of the method: as §1

[14] = tested on: RXRa DBDmut IVT, anti-RXR (DBD mutation: RXRa K156A/R161A, NR concentration 90 nM)
Summary of the method: as §1

[15] = tested on: RXRa homodimer (NR concentration 180 nM)
Summary of the method: as §1

[16] = tested on: THRa:RXRa (NR concentration 90 nM, RXRa partner concentration 90 nM)
Summary of the method: as §1

[17] = tested on: THRa homodimer (NR concentration 90 nM)
Summary of the method: as §1

[18] = tested on: VDR homodimer (NR concentration 270 nM)
Summary of the method: as §1

**Q.** Which PBM binding z-score [1] does the source give for CCTCGGAGGACAGAAGGTCAGTGCTGTCCGCTTT here?
**A.** -0.0749

**Q.** And the PBM binding z-score [2]?
**A.** -0.108

**Q.** And the PBM binding z-score [3]?
**A.** -0.925

**Q.** And the PBM binding z-score [4]?
**A.** -2

**Q.** And the PBM binding z-score [5]?
**A.** 1.55

**Q.** What about the PBM binding z-score [6] of the same sequence?
**A.** 1.18

**Q.** And the PBM binding z-score [7]?
**A.** -0.686

**Q.** And the PBM binding z-score [8]?
**A.** 1.65

**Q.** And the PBM binding z-score [9]?
**A.** -0.0741

**Q.** What about the PBM binding z-score [10] of the same sequence?
**A.** 3.28

**Q.** What about the PBM binding z-score [11] of the same sequence?
**A.** 3.69

**Q.** And the PBM binding z-score [12]?
**A.** 3.14

**Q.** What about the PBM binding z-score [13] of the same sequence?
**A.** 3.23

**Q.** What about the PBM binding z-score [14] of the same sequence?
**A.** 0.236

**Q.** And the PBM binding z-score [15]?
**A.** 1.25

**Q.** And the PBM binding z-score [16]?
**A.** 1.88

**Q.** And the PBM binding z-score [17]?
**A.** -0.0278

**Q.** And the PBM binding z-score [18]?
**A.** 0.261

**Q.** GCTTGTAGATCAATGTTAAGAAAGACTAAGCTAA was tested. Which PBM binding z-score [1] did it give?
**A.** 1.38

**Q.** And the PBM binding z-score [2]?
**A.** 0.377

**Q.** What about the PBM binding z-score [3] of the same sequence?
**A.** -0.235

**Q.** What about the PBM binding z-score [4] of the same sequence?
**A.** 0.113

**Q.** What about the PBM binding z-score [5] of the same sequence?
**A.** -0.551

**Q.** What about the PBM binding z-score [6] of the same sequence?
**A.** -0.629

**Q.** And the PBM binding z-score [7]?
**A.** -0.348

**Q.** What about the PBM binding z-score [8] of the same sequence?
**A.** -0.432

**Q.** And the PBM binding z-score [9]?
**A.** -0.306

**Q.** What about the PBM binding z-score [10] of the same sequence?
**A.** -0.399

**Q.** What about the PBM binding z-score [11] of the same sequence?
**A.** -0.892

**Q.** What about the PBM binding z-score [12] of the same sequence?
**A.** -0.411

**Q.** What about the PBM binding z-score [13] of the same sequence?
**A.** -0.155

**Q.** What about the PBM binding z-score [14] of the same sequence?
**A.** 0.255

**Q.** What about the PBM binding z-score [15] of the same sequence?
**A.** -0.609

**Q.** What about the PBM binding z-score [16] of the same sequence?
**A.** -0.166

**Q.** And the PBM binding z-score [17]?
**A.** -1.2

**Q.** What about the PBM binding z-score [18] of the same sequence?
**A.** -0.713

**Q.** For AGTCAAAGTTCACTAGGTAAAGTAAGATTCAGCT, which PBM binding z-score [1] is on record?
**A.** 1.8

**Q.** And the PBM binding z-score [2]?
**A.** 4.56

**Q.** What about the PBM binding z-score [3] of the same sequence?
**A.** 0.983

**Q.** What about the PBM binding z-score [4] of the same sequence?
**A.** 1.74

**Q.** What about the PBM binding z-score [5] of the same sequence?
**A.** 2.43

**Q.** What about the PBM binding z-score [6] of the same sequence?
**A.** 3.9

**Q.** What about the PBM binding z-score [7] of the same sequence?
**A.** 2.63

**Q.** And the PBM binding z-score [8]?
**A.** 3.07

**Q.** And the PBM binding z-score [9]?
**A.** 1.41

**Q.** What about the PBM binding z-score [10] of the same sequence?
**A.** 4.74

**Q.** What about the PBM binding z-score [11] of the same sequence?
**A.** 3.32

**Q.** And the PBM binding z-score [12]?
**A.** 4.93

**Q.** What about the PBM binding z-score [13] of the same sequence?
**A.** 5.48

**Q.** And the PBM binding z-score [14]?
**A.** 4.25

**Q.** And the PBM binding z-score [15]?
**A.** 4.02

**Q.** What about the PBM binding z-score [16] of the same sequence?
**A.** 1.75

**Q.** What about the PBM binding z-score [17] of the same sequence?
**A.** 0.0953

**Q.** And the PBM binding z-score [18]?
**A.** 3.61

**Q.** Which results are given for ATCTCTAGGTAAACTTCAGTGAAAGATCGATAGA?
**A.** PBM binding z-score [1]: 2.68; PBM binding z-score [2]: 2.02; PBM binding z-score [3]: 1.5; PBM binding z-score [4]: 1.2; PBM binding z-score [5]: 0.999; PBM binding z-score [6]: 0.0812; PBM binding z-score [7]: 0.42; PBM binding z-score [8]: 0.344; PBM binding z-score [9]: 1.42; PBM binding z-score [10]: 0.268; PBM binding z-score [11]: 0.191; PBM binding z-score [12]: 0.307; PBM binding z-score [13]: 0.513; PBM binding z-score [14]: 0.168; PBM binding z-score [15]: 0.222; PBM binding z-score [16]: 0.667; PBM binding z-score [17]: 0.466; PBM binding z-score [18]: 0.34

**Q.** Which PBM binding z-score [1] does the source give for GCTAGTTCGTCAGTAAAAGGTCACACACCGGTCG here?
**A.** 0.269

**Q.** And the PBM binding z-score [2]?
**A.** 1.84

**Q.** What about the PBM binding z-score [3] of the same sequence?
**A.** 0.221

**Q.** And the PBM binding z-score [4]?
**A.** 0.516

**Q.** And the PBM binding z-score [5]?
**A.** 5.83

**Q.** And the PBM binding z-score [6]?
**A.** 5.56

**Q.** And the PBM binding z-score [7]?
**A.** 1.64

**Q.** And the PBM binding z-score [8]?
**A.** 6.4

**Q.** And the PBM binding z-score [9]?
**A.** 3.07

**Q.** What about the PBM binding z-score [10] of the same sequence?
**A.** 4.08

**Q.** And the PBM binding z-score [11]?
**A.** 5

**Q.** What about the PBM binding z-score [12] of the same sequence?
**A.** 5.12

**Q.** What about the PBM binding z-score [13] of the same sequence?
**A.** 4.64

**Q.** What about the PBM binding z-score [14] of the same sequence?
**A.** 2.51

**Q.** And the PBM binding z-score [15]?
**A.** 5.36

**Q.** And the PBM binding z-score [16]?
**A.** 3.72

**Q.** What about the PBM binding z-score [17] of the same sequence?
**A.** 1.98

**Q.** What about the PBM binding z-score [18] of the same sequence?
**A.** 2.88

**Q.** With TCTATTAGTTGATGAGGGCAACCGAAACAGCGGA as the sequence, how does the PBM binding z-score [1] read?
**A.** 2.06

**Q.** What about the PBM binding z-score [2] of the same sequence?
**A.** 0.967

**Q.** What about the PBM binding z-score [3] of the same sequence?
**A.** 0.312

**Q.** What about the PBM binding z-score [4] of the same sequence?
**A.** 0.843

**Q.** What about the PBM binding z-score [5] of the same sequence?
**A.** 1

**Q.** And the PBM binding z-score [6]?
**A.** 0.877

**Q.** What about the PBM binding z-score [7] of the same sequence?
**A.** 0.351

**Q.** And the PBM binding z-score [8]?
**A.** 0.981

**Q.** And the PBM binding z-score [9]?
**A.** 0.755

**Q.** What about the PBM binding z-score [10] of the same sequence?
**A.** 1.41

**Q.** What about the PBM binding z-score [11] of the same sequence?
**A.** 1.27

**Q.** What about the PBM binding z-score [12] of the same sequence?
**A.** 0.771

**Q.** And the PBM binding z-score [13]?
**A.** 0.907

**Q.** And the PBM binding z-score [14]?
**A.** 1.31

**Q.** And the PBM binding z-score [15]?
**A.** 1.06

**Q.** And the PBM binding z-score [16]?
**A.** 1.68

**Q.** And the PBM binding z-score [17]?
**A.** 0.938

**Q.** What about the PBM binding z-score [18] of the same sequence?
**A.** 1.35

**Q.** Which results are given for TCTCGGAGGCCACGAAGGTCAGAGCTTTCCAGAG?
**A.** PBM binding z-score [1]: 1.55; PBM binding z-score [2]: 1.81; PBM binding z-score [3]: -1.16; PBM binding z-score [4]: -1.03; PBM binding z-score [5]: 0.239; PBM binding z-score [6]: 2.19; PBM binding z-score [7]: 0.613; PBM binding z-score [8]: 2.29; PBM binding z-score [9]: -1.17; PBM binding z-score [10]: 3.38; PBM binding z-score [11]: 3.74; PBM binding z-score [12]: 3.08; PBM binding z-score [13]: 3.36; PBM binding z-score [14]: 0.442; PBM binding z-score [15]: 1.88; PBM binding z-score [16]: 2.12; PBM binding z-score [17]: -0.105; PBM binding z-score [18]: 0.706

**Q.** With CCTAGTTGGTCAAGGTGACACACGCTATAGGTAC as the sequence, how does the PBM binding z-score [1] read?
**A.** 1.63

**Q.** And the PBM binding z-score [2]?
**A.** 3.11

**Q.** And the PBM binding z-score [3]?
**A.** 0.179

**Q.** What about the PBM binding z-score [4] of the same sequence?
**A.** 0.257

**Q.** And the PBM binding z-score [5]?
**A.** 1.46

**Q.** What about the PBM binding z-score [6] of the same sequence?
**A.** 0.478

**Q.** What about the PBM binding z-score [7] of the same sequence?
**A.** 0.557

**Q.** And the PBM binding z-score [8]?
**A.** 1.28

**Q.** And the PBM binding z-score [9]?
**A.** 1.57

**Q.** And the PBM binding z-score [10]?
**A.** 1.86

**Q.** And the PBM binding z-score [11]?
**A.** 1.8

**Q.** What about the PBM binding z-score [12] of the same sequence?
**A.** 1.49

**Q.** What about the PBM binding z-score [13] of the same sequence?
**A.** 1.74

**Q.** What about the PBM binding z-score [14] of the same sequence?
**A.** 0.165

**Q.** What about the PBM binding z-score [15] of the same sequence?
**A.** 1.05

**Q.** What about the PBM binding z-score [16] of the same sequence?
**A.** 2.06

**Q.** And the PBM binding z-score [17]?
**A.** 1.65

**Q.** And the PBM binding z-score [18]?
**A.** 0.83

— the supplement of paper PMC6555819
